The record followed here is PubChem BioAssay AID1835 (Johns Hopkins Ion Channel Center, 2009).

Among all 2,400 compounds or so, about 750 (31%) were called active.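 The calls were made as follows: active = median signal gain over dofetilide-blocked control wells reaching their mean plus 3 SD, so readout 1 at least 0; inactive = the rest.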 The list shows a part of the results.

The assay deals with Voltage-gated inwardly rectifying potassium channel KCNH2 (Homo sapiens) (UniProt Q12809). Description: modulators restoring hERG flux under dofetilide – cell-based, thallium flux, duplicate retest, dofetilide IC70, confirmation (AID 1835). The conditions noted are these: hERG cell line, FluxOR thallium flux, dofetilide-blocked; at 10 µM; active compounds read high. (Block of hERG is tested as a sign of cardiac risk.)
Chain of Voltage-gated inwardly rectifying potassium channel KCNH2 (Homo sapiens) (Q12809 whole entry, looked up): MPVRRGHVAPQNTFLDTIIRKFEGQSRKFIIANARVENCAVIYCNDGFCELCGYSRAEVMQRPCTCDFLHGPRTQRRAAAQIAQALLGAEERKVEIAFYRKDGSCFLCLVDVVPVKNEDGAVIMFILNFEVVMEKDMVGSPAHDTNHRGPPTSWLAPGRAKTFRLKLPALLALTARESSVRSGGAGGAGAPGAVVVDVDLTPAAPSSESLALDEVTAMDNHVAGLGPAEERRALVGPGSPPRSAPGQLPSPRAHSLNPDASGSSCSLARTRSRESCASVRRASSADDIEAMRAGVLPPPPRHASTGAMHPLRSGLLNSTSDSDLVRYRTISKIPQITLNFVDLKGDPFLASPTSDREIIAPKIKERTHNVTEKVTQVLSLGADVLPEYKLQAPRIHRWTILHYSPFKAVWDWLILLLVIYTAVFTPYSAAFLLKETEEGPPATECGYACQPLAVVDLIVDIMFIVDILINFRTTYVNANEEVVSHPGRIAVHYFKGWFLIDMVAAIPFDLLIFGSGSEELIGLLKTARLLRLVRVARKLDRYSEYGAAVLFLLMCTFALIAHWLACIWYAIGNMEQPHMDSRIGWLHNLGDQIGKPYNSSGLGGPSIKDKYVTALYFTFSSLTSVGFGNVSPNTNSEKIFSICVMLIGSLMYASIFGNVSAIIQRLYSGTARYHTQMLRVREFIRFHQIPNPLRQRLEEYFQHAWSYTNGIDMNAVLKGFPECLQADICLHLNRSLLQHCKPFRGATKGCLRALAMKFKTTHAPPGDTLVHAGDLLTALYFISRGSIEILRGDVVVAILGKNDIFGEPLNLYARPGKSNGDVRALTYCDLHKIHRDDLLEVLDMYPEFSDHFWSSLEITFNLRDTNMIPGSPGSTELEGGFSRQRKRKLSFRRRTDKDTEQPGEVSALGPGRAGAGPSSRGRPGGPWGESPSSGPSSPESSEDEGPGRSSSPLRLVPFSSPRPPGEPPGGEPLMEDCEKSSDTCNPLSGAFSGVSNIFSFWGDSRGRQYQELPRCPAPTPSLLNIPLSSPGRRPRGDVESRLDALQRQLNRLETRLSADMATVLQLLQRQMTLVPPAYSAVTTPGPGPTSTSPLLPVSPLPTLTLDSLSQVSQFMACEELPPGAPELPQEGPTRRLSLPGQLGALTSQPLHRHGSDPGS
As for `O=c1c2ccccc2nc(-c2ccccc2)n1O`, the activity increase over dofetilide control, less the hit threshold is -7% (inactive).

Take `Cc1nn(-c2ccccc2)c(C)c1S(=O)(=O)O`: the activity increase over dofetilide control, less the hit threshold was -6% (inactive). The result for `CCCCNC(=S)NNC(=O)c1ccc2c(c1)OCO2` reads -13% (inactive); that for `CCn1c(=S)[nH]c2sc3c(c2c1=O)CCCCC3`, 107% (active). Take `CCOC(=O)c1sc2ncnc(NCC(c3cccs3)N(C)C)c2c1C` (centres undefined): the activity increase over dofetilide control, less the hit threshold is 40% (active).

As for `Cc1ccc(OCC(=O)NC(=S)Nc2ccc(Br)cn2)cc1C`, the activity increase over dofetilide control, less the hit threshold was -13% (inactive). Take `O=C(NC(=S)N1CCN(c2ccccc2)CC1)c1c(F)cccc1F`: the activity increase over dofetilide control, less the hit threshold is -9% (inactive).

For `CCOC(=O)NC(=O)/C(C#N)=N\Nc1ccc(Cl)cc1`, the activity increase over dofetilide control, less the hit threshold is -17% (inactive). On to `CCC(=O)Nc1ccc(N2CCOCC2)c(S(=O)(=O)Nc2ccc(OC)cc2)c1`, for which the activity increase over dofetilide control, less the hit threshold was -26% (inactive). The result for `Cc1ccc(-n2ncc3c(SCC(=O)NNC(=O)c4ccco4)ncnc32)cc1` reads -4% (inactive). Regarding `CC(NC(=O)CCNC(=O)c1ccco1)c1ccc(F)cc1` (centres undefined), the activity increase over dofetilide control, less the hit threshold was -5% (inactive). The result for `Cc1ccccc1NC(=O)CN1C(=O)S/C(=C\c2ccc(-c3cccc(C(=O)O)c3C)o2)C1=O` reads 19% (active); that for `CN1C(=O)c2ccc(C(=O)NCc3ccccc3)cc2C1=O`, -16% (inactive); that for `COCCN1C(=O)c2oc3cc(C)c(C)cc3c(=O)c2C1c1ccc(O)cc1` (centres undefined), -7% (inactive). For the compound `CCC1(C)CC2(CCCN(CCC(=O)c3ccccc3)C2)CCO1` (centres undefined), the activity increase over dofetilide control, less the hit threshold was -34% (inactive).

With `Cc1ccc(C)c2sc(NC(=O)c3nc4ccccc4s3)nc12`, the activity increase over dofetilide control, less the hit threshold was 35% (active). On to `O=c1[nH]c(C(Cl)(Cl)Cl)nc2ccc3ccccc3c12`, for which the activity increase over dofetilide control, less the hit threshold was 4% (active). In the case of `Cc1ccc(NC(=O)c2noc3c2CCC3)cc1C`, the activity increase over dofetilide control, less the hit threshold was -11% (inactive).

With `CCOc1ccc(/C=C2\CCc3ccccc3C2=O)cc1`, the activity increase over dofetilide control, less the hit threshold was -13% (inactive). With `O=c1c2ccc(Cl)cc2[nH]c(=S)n1CCC1=CCCCC1`, the activity increase over dofetilide control, less the hit threshold was 42% (active). With `CCOc1cc(NC(=S)N2CCC(C(N)=O)CC2)c(C(=O)OC)cc1OCC`, the activity increase over dofetilide control, less the hit threshold is -4% (inactive). On to `Cc1ccc(S(=O)(=O)N(C)C)cc1NC(=S)NC(C)CCCC(C)C` (centres undefined), for which the activity increase over dofetilide control, less the hit threshold was -30% (inactive).

In the case of `Oc1c(Cl)cc(Cl)cc1Sc1cc(Cl)cc(Cl)c1O`, the activity increase over dofetilide control, less the hit threshold was 76% (active). To `Cc1oc2ccc(OCc3ccc(Cl)cc3)cc2c1C(=O)O` belongs -7% (inactive).

Take `CC1c2nc3ccccc3n2C(CC(=O)NCCCN2CCOCC2)C(=O)N1Cc1ccccc1` (centres undefined): the activity increase over dofetilide control, less the hit threshold was -8% (inactive). Take `O=C(COc1ccc(Br)cc1Cl)NC(=S)N1CCc2ccccc21`: the activity increase over dofetilide control, less the hit threshold was -4% (inactive). For `COCCn1c(=S)[nH]c2sc3c(c2c1=O)CCC(C)C3` (centres undefined), the activity increase over dofetilide control, less the hit threshold is 44% (active).

Consider `O=C(O)C/C(=C\c1cc(Br)cs1)c1nc2ccccc2o1`, for which the activity increase over dofetilide control, less the hit threshold is -6% (inactive).

For `CCc1c(C)nc(SC)n(CC#N)c1=O`, the activity increase over dofetilide control, less the hit threshold is -2% (inactive).

Turning to `CCOC(=O)NC(=S)Nc1ccc(C(C)(C)C)cc1Br`, the activity increase over dofetilide control, less the hit threshold was 23% (active). Take `O=C(Nc1cccc2[nH]ncc12)c1ccc(F)cc1`: the activity increase over dofetilide control, less the hit threshold was -7% (inactive). The result for `CC(CCc1ccccc1)NC(=S)NC(=O)c1ccco1` (centres undefined) reads 28% (active). To `CCN(CC)S(=O)(=O)c1cc(OC)ccc1N=Nc1ccc(O)c2ncccc12` belongs 27% (active). Take `Cc1cccc(C(=O)NC(=S)NNC(=O)COc2c(C)cccc2C)c1`: the activity increase over dofetilide control, less the hit threshold is -12% (inactive). For `Fc1ccc(N2CCN(c3ccc4c(C(F)(F)F)cc(C(F)(F)F)nc4n3)CC2)cc1`, the activity increase over dofetilide control, less the hit threshold was -8% (inactive).

With `CCOC(=O)C1=C(O)c2ccccc2C(=O)/C1=C\c1ccc(CC)cc1`, the activity increase over dofetilide control, less the hit threshold was 28% (active). As to `CC(C(=O)N1CCN(c2ccc([N+](=O)[O-])cc2)CC1)N1C(=O)C2CC=CCC2C1=O` (centres undefined), the activity increase over dofetilide control, less the hit threshold is -9% (inactive). For `Cc1ccc(C)c(/C=C/C(=O)c2ccccc(=O)c2O)c1`, the activity increase over dofetilide control, less the hit threshold was -3% (inactive).

With `c1ccc2c(c1)c1ccccc1n1c(-c3ccc4c(c3)OCO4)nnc21`, the activity increase over dofetilide control, less the hit threshold is 1% (active).

Consider `O=C(c1ccc2c(c1)N(Cc1ccccc1F)C(=O)c1ccccc1S2(=O)=O)N1CCCC1`, for which the activity increase over dofetilide control, less the hit threshold is -10% (inactive).

Turning to `N#Cc1c2n(c3c(=O)n(Cc4ccc(Cl)cc4)cnc13)CCCC2`, the activity increase over dofetilide control, less the hit threshold is -14% (inactive). To `O=C(O)C1CCN1C1CCCCC1` (centres undefined) belongs -16% (inactive). To `Nn1c(SCC(=O)Nc2ccc(OC(F)F)cc2)nnc1-c1ccco1` belongs -12% (inactive). As to `Cc1cccc(NC(=O)CN2C(=O)S/C(=C\c3cccn3-c3cccc(C(=O)O)c3)C2=O)c1`, the activity increase over dofetilide control, less the hit threshold is 7% (active). To `Cc1ccccc1NC1=C/C(=N\S(=O)(=O)c2ccc(C(=O)O)cc2)c2ccccc2C1=O` belongs -6% (inactive); to `COc1ccc(CCNS(=O)(=O)c2csc(C(N)=O)c2)cc1OC`, -14% (inactive); to `Cc1c(C#N)c(O)[nH]c(=O)c1N=Nc1ccc(Br)cc1C(=O)O`, 46% (active). Turning to `O=C(CNC(=S)NC(=O)c1ccc(Br)o1)c1ccccc1`, the activity increase over dofetilide control, less the hit threshold is -3% (inactive). On to `Nc1nonc1C(=O)N1CCCC1`, for which the activity increase over dofetilide control, less the hit threshold is -9% (inactive). In the case of `O=S(=O)(Nc1ccc(O)c2ccccc12)c1ccc(F)cc1`, the activity increase over dofetilide control, less the hit threshold was -58% (inactive). To `CC1=C(C#N)C(Nc2cc(C)ccn2)(C(F)(F)F)C(=O)N1` (centres undefined) belongs -10% (inactive); to `O=C(COc1ccc2c3c(c(=O)oc2c1)CCC3)NCC1CCC(C(=O)O)CC1` (centres undefined), -7% (inactive). As to `CCCCCCn1c(-c2cccs2)n[nH]c1=S`, the activity increase over dofetilide control, less the hit threshold was -8% (inactive). On to `CC1=CC(=O)C(C(C)C)=CC1=NC(=O)c1ccc(C)cc1`, for which the activity increase over dofetilide control, less the hit threshold was -36% (inactive).

For the compound `O=C(c1cccc(C(F)(F)F)c1)C1CCCN(C(=O)CCn2cnnn2)C1` (centres undefined), the activity increase over dofetilide control, less the hit threshold is -3% (inactive).

On to `CS(=O)(=O)N(CCc1ccccc1)CC(=O)N1CCN(c2ccc(F)cc2)CC1`, for which the activity increase over dofetilide control, less the hit threshold was -9% (inactive). On to `Cc1[nH]c(=S)c(C#N)c(C)c1Cc1ccc(Cl)cc1Cl`, for which the activity increase over dofetilide control, less the hit threshold is -12% (inactive). As for `CCOP(=O)(OCC)C(NC(=O)c1ccc(OC)c(OC)c1)c1ccccc1` (centres undefined), the activity increase over dofetilide control, less the hit threshold was -14% (inactive). To `Cc1ccc(NC(=O)CCC(=O)OCC(F)(F)C(F)F)cc1` belongs -23% (inactive); to `COc1ccccc1C(=O)NNC(=O)C(=O)NC(C)(C)C`, 21% (active). On to `CCOC(=O)C1CCCN(C(=S)NC(=O)/C=C/c2ccc(F)cc2)C1` (centres undefined), for which the activity increase over dofetilide control, less the hit threshold is -6% (inactive). On to `O=C(COc1cccc(-n2cnnn2)c1)Nc1ccc([N+](=O)[O-])cc1`, for which the activity increase over dofetilide control, less the hit threshold was -1% (inactive). The result for `C=CCn1c(SCC(=O)Nc2cccc(C)c2)nnc1-c1cnccn1` reads -18% (inactive); that for `Cc1ccc(C(=O)CC(=O)COc2ccc(Cl)cc2C)cc1`, 24% (active); that for `O=C(N/N=C1/C(=O)c2cccc3cccc1c23)c1ccc(Cl)cc1`, 52% (active).

With `COC(=O)CSc1nnc(COc2ccc3ccccc3c2)o1`, the activity increase over dofetilide control, less the hit threshold was -10% (inactive). `COc1cc(C2c3c(n[nH]c3C)C(=O)N2c2ccc(C)cc2)ccc1O` (centres undefined): the activity increase over dofetilide control, less the hit threshold was -15% (inactive).

Regarding `COc1ccc(-c2c(C)c3ccc(OCC(C)=O)cc3oc2=O)cc1`, the activity increase over dofetilide control, less the hit threshold was -20% (inactive).

As to `CCCCNC(=O)c1onc(CSc2nc3ccccc3[nH]2)c1C(=O)NCCCC`, the activity increase over dofetilide control, less the hit threshold is -12% (inactive). For `Cc1ccc2nc(NC(=S)NC(=O)c3ccco3)sc2c1`, the activity increase over dofetilide control, less the hit threshold is 50% (active). With `CC(C)(C)OC(=O)NCCCC(CCCNC(=O)OC(C)(C)C)C(=O)O`, the activity increase over dofetilide control, less the hit threshold is -22% (inactive). With `CNC(=O)COC(=O)c1cccc(S(=O)(=O)N2CCN(c3ccc(F)cc3)CC2)c1`, the activity increase over dofetilide control, less the hit threshold was -20% (inactive).

`O=C(NC(=S)NCCc1ccc(Cl)cc1)c1ccco1`: the activity increase over dofetilide control, less the hit threshold is -7% (inactive). For the compound `Cc1ccccc1Cn1nc(C)c(NC(=O)c2ccccc2)c1C`, the activity increase over dofetilide control, less the hit threshold is 25% (active). Turning to `CC(C)c1ccc(OCC(=O)NN2C(=O)c3ccccc3C2=O)c(Br)c1`, the activity increase over dofetilide control, less the hit threshold was -17% (inactive). As for `O=C(NC(=S)Nc1nc(-c2ccccc2)cs1)c1cccs1`, the activity increase over dofetilide control, less the hit threshold is 17% (active).

Consider `CN1C(=O)/C(=N/OC(=O)c2ccccc2)c2ccccc21`, for which the activity increase over dofetilide control, less the hit threshold is 3% (active). Regarding `N#Cc1cccc(NC(=O)c2nc(-c3ccccc3)n(-c3ccccc3)n2)c1`, the activity increase over dofetilide control, less the hit threshold was -18% (inactive). The result for `Cc1onc(C(=O)N2CCC(C(N)=O)CC2)c1-c1ccccc1Cl` reads -17% (inactive); that for `CC(C)C1Cc2c(sc3[nH]c(=S)n(Cc4ccccc4)c(=O)c23)CO1` (centres undefined), 16% (active). In the case of `CC(=O)c1c(N2CCN(Cc3ccccc3)CC2)[nH]c(-c2ccccc2)nc1=S`, the activity increase over dofetilide control, less the hit threshold was 15% (active). Regarding `Cc1cc(=S)[nH]c2c(C)cccc12`, the activity increase over dofetilide control, less the hit threshold was 5% (active). On to `COc1cc(/C=C/C(=O)N[C@@H](Cc2c[nH]c3ccccc23)C(=O)O)ccc1O`, for which the activity increase over dofetilide control, less the hit threshold is -8% (inactive). Consider `O=C(NC(=S)Nc1ccccc1N1CCCC1)c1cccs1`, for which the activity increase over dofetilide control, less the hit threshold is 0% (inactive).

`Brc1ccc(-c2csc(N3CCCCCC3)n2)cc1`: the activity increase over dofetilide control, less the hit threshold is -3% (inactive). For the compound `Cc1nc(Oc2ccc(Cl)cc2)c2oc3ccccc3c2n1`, the activity increase over dofetilide control, less the hit threshold is -9% (inactive).

As to `Cc1ccc(/C=C(\NC(=O)c2ccccc2)C(=O)N2CCCCC2)cc1`, the activity increase over dofetilide control, less the hit threshold was -26% (inactive). To `c1ccc(-c2n[nH]c(-c3ccccn3)n2)cc1` belongs 7% (active); to `C/C(=C/CCC(C)[C@H]1CC[C@@]2(C)C3=C(CC[C@]12C)[C@@]1(C)CCC(=O)C(C)(C)[C@@H]1CC3)C(=O)O` (some centres undefined), 45% (active). `O=C(COc1ccc(Cl)cc1)NNC(=O)C(=O)NC1CCCCC1`: the activity increase over dofetilide control, less the hit threshold is -9% (inactive). Consider `CC(C)Oc1cc(S(=O)(=O)N2CCCCC2)ccc1N`, for which the activity increase over dofetilide control, less the hit threshold is -18% (inactive).

`O=C(NCCc1nnc2ccc(NCc3ccc(Cl)cc3)nn12)c1ccccc1`: the activity increase over dofetilide control, less the hit threshold was -11% (inactive). `COc1ccc(OCC(=O)NNC(=O)C(=O)Nc2ccc(C)cc2)cc1`: the activity increase over dofetilide control, less the hit threshold was -11% (inactive). For the compound `CC1CCN(c2ccc3c(c2)S(=O)(=O)c2ccccc2C3=O)CC1`, the activity increase over dofetilide control, less the hit threshold is -27% (inactive).

For `Cc1ccccc1C(=O)NNC(=O)c1cccc([N+](=O)[O-])c1`, the activity increase over dofetilide control, less the hit threshold is -31% (inactive). As for `CCC(C)c1ccccc1NC(=O)c1[nH]c(C)c(C(C)=O)c1C` (centres undefined), the activity increase over dofetilide control, less the hit threshold was -12% (inactive).

On to `COc1ccc(NC(=O)C2CC3CCC2C3)c(OC)c1` (centres undefined), for which the activity increase over dofetilide control, less the hit threshold is -8% (inactive). To `O=C(CSc1nnc(-c2ccncc2)o1)c1cccc([N+](=O)[O-])c1` belongs -10% (inactive).

As for `CN(C)CCCN=C(NO)c1ccc(Cl)cc1Cl`, the activity increase over dofetilide control, less the hit threshold is 4% (active).
